Bioassay records: PubChem BioAssay, several laboratories
HIF-2a block – HIF-2a inhibition | 786-0 RCC cells HIF-2a reporter, luciferase luminescence, overnight | AID 624352 | 360,000 tested, 0.72% active | inhibition, % at 18.8 µM;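 active = inhibition of the luminescence signal of 40% or more relative to plate controls, in a single-dose primary screen at 18.75 µM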
TRPM1 prom inh – inhibitors of MITF-driven TRPM1 promoter in melanoma cells; SK-MEL-5 TRPM1 promoter luciferase, 24 h; inhibition, % at 12.5 µM; 330,000 tested, 0.83% active;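 active = mean inhibition across replicates of 60% or more, whatever share of single replicates reaches that level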
PAX8 reporter – PAX8 transcriptional activity inhibition. RMG-I TPO-luciferase reporter, SteadyGlo, 24 h. inhibition, % at 12.6 µM. 360,000 tested, 1.2% active. AID 652154;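 active = mean replicate inhibition at least 60% with every replicate also reaching 60%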;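 note: luciferase light reporting Pax8 driven TPO promoter activity; plate controls were median of neutral control wells for no effect and mitoxantrone controls for full effect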
EBV LMP1 NFkB – Epstein-Barr LMP1 NF-kappaB reporter inhibition; LMP1-induced NF-kappaB luciferase reporter cells, luminescence; inhibition, % at 12.5 µM; 350,000 tested, 0.69% active; AID 504558; in the data active = inhibition above about 41%;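 note: 0% = neutral control wells and 100% = reference inhibitor control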
Peg3 prom inh-1 – reduces Peg3 promoter-driven luciferase expression in HeLa; HeLa PEG-Prom luciferase reporter, luminescence, overnight; inhibition, % at 20 µM; 360,000 tested, 1.7% active; AID 588405;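 active = inhibition of at least 50% at 20 µM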
Shn3 inh set2 – inhibitors of Schnurri-3 3'UTR reporter in osteoblasts. Clone20 osteoblast Shn3 3'UTR firefly luciferase, 24 h. inhibition, % at 12.5 µM. 360,000 tested, 0.52% active. AID 588674;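 active = mean inhibition of at least 75% with every replicate also reaching 75%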;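 note: 0% = median of neutral control wells and 100% = pilot-screen positive control compound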
Peg3 prom inh-2 – Peg3 promoter inhibition confirmation | 1,300 tested, 84% active | inhibition, % at 20 µM | AID 602417 | HeLa PEG-Prom luciferase reporter, luminescence, overnight | shares compounds with Peg3 prom inh-1;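 active = at 20 µM dose, 40% or more inhibition averaged across four replicates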
Starred values were filed as active, the others as inactive; · = no result given. Rows were chosen to be rich in hits. Some 2.8% of all compounds tested hit in one or more screens of this group.

SMILES	HIF-2a block	TRPM1 prom inh	PAX8 reporter	EBV LMP1 NFkB	Peg3 prom inh-1	Shn3 inh set2	Peg3 prom inh-2
O=C(Nc1ccccc1)N1CCCCN2[C@H](CO)[C@H](c3ccc(-c4ccccc4)cc3)[C@H]2C1	·	·	27.3	·	·	·	·
Cc1cc([N+](=O)[O-])ccc1NC(=O)CN1CCN(Cc2ccccc2)CC1	13.2	9.6	24.0	8.0	7.4	9.0	·
Cc1cc(C)nc(NC(N)=NC(C)c2ccccc2)n1 (stereo not given)	·	·	9.5	·	·	·	·
O=C1c2ccccc2C(=O)N1OS(=O)(=O)c1ccc(F)cc1	28.8	42.1	-10.3	9.7	60.9*	-21.3	·
O=C(NN=Cc1c(F)c(F)c(F)c(F)c1F)c1ccc(NS(=O)(=O)c2cccs2)cc1	11.8	-3.1	-18.2	0.1	57.0*	16.4	37.1
CC(=O)Nc1ccc(NC(=O)c2nc(S(=O)(=O)Cc3ccccc3)ncc2Cl)cc1	-0.2	87.5*	93.8*	-3.4	101.6*	94.9*	95.5*
Cn1c(/N=C/c2ccc3c(c2)OCO3)nc2ccccc21	-28.6	0.0	·	-3.6	3.7	2.4	·
COc1cccc(NC(=O)Nc2cccc(C(=O)O)c2)c1	80.5*	81.4*	80.1*	61.4*	67.3*	46.8	55.0*
Cc1cc(NC(c2cccnc2)c2ccc3cccnc3c2O)no1 (stereo not given)	-3.0	57.1	·	24.3	73.1*	80.0	69.4*
C[C@H](CO)N1C[C@H](C)[C@@H](CN(C)C(=O)NC2CCCCC2)Oc2ccc(N(C)C)cc2CC1=O	·	·	11.4	·	·	·	·
CCOC(=O)c1nc(NCc2ccccc2C)c2ccccc2n1	0.8	-12.1	11.5	2.2	8.1	6.5	·
O=C(/C=C/c1ccccc1Cl)c1ccc(O)cc1	-237.0	-12.3	-57.9	2.7	-70.9	-9.2	·
CCOC(=O)CN(C(=O)CSc1nnc2c(n1)[nH]c1ccc(F)cc12)c1ccccc1	15.9	8.9	·	6.7	56.3*	37.9	49.0*
Cc1nc2sc(-c3ccccc3)cc2c(=O)n1-n1cccc1	-261.0	-109.4	·	-58.1	-293.4	-32.0	·
COc1cc(-c2cc(C(=O)Nc3ccc(C)c(S(=O)(=O)N4CCOCC4)c3)c3ccccc3n2)cc(OC)c1OC	1.7	2.2	17.3	22.5	52.5*	24.8	37.5
CN(C)C(=O)C[C@@H]1CC[C@H](NC(=O)C2CCOCC2)[C@@H](CO)O1	·	·	0.0	·	·	·	·
C[C@@H]1CN([C@H](C)CO)C(=O)c2cc(NC(=O)Nc3ccccc3)ccc2O[C@@H](C)CCCCO[C@H]1CN(C)Cc1ccc(C(=O)O)cc1	·	·	-8.3	·	·	·	·
COCCCNC(=O)c1cccc(NC(=O)c2ccccc2)c1	8.8	6.2	1.5	0.1	-3.0	12.5	·
CN(C)CCCN(C(=O)c1ccc(C(=O)c2ccccc2)cc1)c1nc2cc3c(cc2s1)OCO3	-3.8	18.7	2.7	2.3	85.9*	34.1	90.2*
O=C(N/N=C(\c1ccccc1)c1ccccn1)c1cccc([N+](=O)[O-])c1	13.3	82.9*	·	35.8	51.0*	91.6*	61.5*
C[C@H](CO)N1C[C@H](C)[C@H](CN(C)S(=O)(=O)c2ccc(Cl)cc2)Oc2c(NS(=O)(=O)c3ccc(Cl)cc3)cccc2C1=O	·	·	15.5	·	·	·	·
C[C@H]1CN([C@@H](C)CO)C(=O)Cc2cc(NC(=O)c3ccncc3)ccc2O[C@@H]1CN(C)Cc1ccc(C(=O)Nc2ccccc2N)cc1	·	·	-19.6	·	·	·	·
COc1ccc(CNn2c(-c3cccc(C)c3)nc3ccccc3c2=O)cc1OC	-6.6	6.4	·	4.9	56.5*	14.0	37.8
COC1=CC(=O)c2c(ccc3ncnc(N)c23)C1=O	90.9*	113.2*	103.8*	82.9*	92.9*	97.4*	99.0*
FC(F)(F)c1cnc(NNC(=S)Nc2cccnc2)c(Cl)c1	26.1	21.3	17.9	28.4	29.3	11.1	·
SMILES	HIF-2a block	TRPM1 prom inh	PAX8 reporter	EBV LMP1 NFkB	Peg3 prom inh-1	Shn3 inh set2	Peg3 prom inh-2
CCCn1c(=N)n(CC(=O)c2ccc(Cl)cc2)c2ccccc21	6.6	15.5	-21.6	14.9	65.8*	23.6	60.1*
Cc1cc(C(=O)Nc2cccc3c2O[C@H](CN(C)Cc2ccccc2)[C@@H](C)CN([C@H](C)CO)C3=O)n(C)n1	·	·	7.5	·	·	·	·
COc1cccc(-c2ccc3n(c2=O)C[C@H]2[C@H](CO)[C@@H](C(=O)NCC4CC4)N(C)[C@@H]32)c1	·	·	8.3	·	·	·	·
C[C@@H]1CN([C@H](C)CO)C(=O)Cc2cc(NC(=O)Cn3cnnn3)ccc2O[C@H]1CN(C)Cc1ccc(Oc2ccccc2)cc1	·	·	-4.9	·	·	·	·
OCCNc1c2ccccc2nc2ccccc12	-7.0	87.7*	4.2	-20.9	98.1*	-2.9	94.7*
N/C(=N\OC(=O)c1ccccc1Cl)c1ccncc1	-328.9	-57.5	-90.3	-20.2	-202.1	-105.3	·
COc1ccc(N(CCCN2C(=O)c3cccc4cccc(c34)C2=O)C(=O)c2cccs2)cc1	9.0	15.0	10.1	4.0	52.5*	-1.8	42.3*
COc1ccc(-c2cc(-c3nnc(COC(=O)c4ccc(O)cc4)o3)c3ccccc3n2)cc1OC	-13.6	-2.9	15.4	19.0	52.2*	-5.0	34.1
Cc1ccccc1NC(=O)c1ccc([N+](=O)[O-])o1	7.1	5.8	22.9	-27.2	12.7	14.0	·
CCN=c1scc(-c2ccc(F)cc2)n1/N=C/c1ccccn1	-348.8	-84.4	-174.6	-19.7	-305.7	-71.0	·
Cc1ccc(Cn2c(=N)n(CC(=O)c3ccccc3)c3ccccc32)cc1	9.7	0.9	8.1	1.9	92.4*	82.7	86.1*
O=C(c1ccc(Cl)cc1)N1CCN(c2ccc([N+](=O)[O-])c(NCc3cccnc3)c2)CC1	33.2	9.2	53.5	6.1	55.0*	18.8	48.6*
CC(=O)[C@@]1(O)Cc2c(O)c3c(c(O)c2[C@H](O[C@H]2C[C@H](N)[C@H](O)[C@H](C)O2)C1)C(=O)c1ccccc1C3=O	38.1	·	104.2*	·	98.7*	93.4*	·
C[C@H](CO)N1C[C@H](C)[C@@H](CN(C)C(=O)Nc2ccc(F)cc2)Oc2ccc(NC(=O)C3CCCCC3)cc2CC1=O	·	·	6.4	·	·	·	·
NC(C(=O)O)C1ON=C(Cl)C1O (stereo not given)	-7.6	24.9	·	-3.9	59.0*	-5.1	62.0*
O=C(N/N=C/c1ccc(Cl)c([N+](=O)[O-])c1)c1cc(-c2ccc3c4c(cccc24)CC3)n[nH]1	9.9	57.2	96.8*	35.0	111.5*	10.4	55.4*
Cc1[nH]n2c(=O)cc(C(C)(C)C)nc2c1-c1ccccc1	10.5	16.7	·	27.5	54.5*	29.6	50.5*
CC(C(=O)NCc1ccccc1)n1c(CSCCOc2ccccc2)nc2ccccc21 (stereo not given)	-1.2	·	22.4	·	·	·	·
